Activity calls are given as the source filed them. How the source made its calls: active means hit-call score of the fitted dose curve at least 0.9, where 1 is the maximum; inactive means score below 0.9.
The molecules below were run against Retinoic acid receptor alpha (Homo sapiens) (UniProt P10276) (assay: ATG_DR5_RAR_CIS: Attagene CIS-FACTORIAL HepG2 Assay for human Retinoic Acid Receptor Alpha (RARE), DR5 submotif (AID 2282934;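 on AC50: reporter responds to endogenous RAR alpha beta and gamma in HepG2 not RARA alone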)). Settings: HepG2 Attagene cis-factorial RARE DR5 reporter, mRNA; actives raise or lower the signal.
Retinoic acid receptor alpha (Homo sapiens), sequence (P10276 whole entry, looked up): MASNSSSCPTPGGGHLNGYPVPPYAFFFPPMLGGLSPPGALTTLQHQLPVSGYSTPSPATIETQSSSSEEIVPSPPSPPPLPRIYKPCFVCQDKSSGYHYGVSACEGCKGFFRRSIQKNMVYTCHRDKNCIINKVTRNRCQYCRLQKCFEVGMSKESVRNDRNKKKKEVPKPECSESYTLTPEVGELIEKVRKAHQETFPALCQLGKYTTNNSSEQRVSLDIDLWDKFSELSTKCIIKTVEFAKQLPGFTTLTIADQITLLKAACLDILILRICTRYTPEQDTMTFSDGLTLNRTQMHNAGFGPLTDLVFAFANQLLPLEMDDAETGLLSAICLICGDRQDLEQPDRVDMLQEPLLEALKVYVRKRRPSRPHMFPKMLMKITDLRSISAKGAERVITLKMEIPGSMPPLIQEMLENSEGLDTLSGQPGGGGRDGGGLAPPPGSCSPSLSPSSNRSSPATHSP
Protocol: ATG_CIS is a cell-based, multiplexed-readout assay that uses HepG2, a human liver cell line, with measurements taken at 24 hours after chemical dosing in a 24-well plate.ATG_DR5_RAR_CIS is one of 52 assay component(s) measured or calculated from the ATG_CIS assay. It is designed to make measurements of mRNA induction, a form of inducible reporter, as detected with fluorescence intensity signals by Reverse transcription polymerase chain reaction (RT-PCR) and Capillary electrophoresis technology.Data from the assay component ATG_DR5_RAR_CIS was analyzed into 1 assay endpoint. This assay endpoint, ATG_DR5_CIS, was analyzed with bidirectional fitting relative to DMSO as the negative control and baseline of activity. Using a type of inducible reporter, measures of mRNA for gain or loss-of-signal activity can be used to understand the reporter gene at the transcription factor-level as they relate to the gene RARA and RARB and RARG. Furthermore, this assay endpoint can be referred to as a primary readout, because this assay has produced multiple assay endpoints where this one serves a reporter gene function. To generalize the intended target to other relatable targets, this assay endpoint is annotated to the nuclear receptor intended target family, where the subfamily is non-steroidal.
Human liver HepG2 cells are transiently transfected with multiple reporter transcription units (MRTUs) in 6-well plates using FuGene 6 reagent (Roche; 3 ml FuGene/1 mg DNA). The MRTU constructs are regulated by a cis-regulating element (promoter). […] A major difference between the CIS and TRANS system is that in CIS activities of endogenous TFs are measured, whereas the TRANS assay evaluates changes in activities of exogenous, chimeric NR-Gal4 proteins. […] At the end of 24 hour incubation, total RNA was isolated using TriZol reagent (Invitrogen). The isolated RNA is then reverse-transcribed using oligo(dT) primer and Mo-MLV reverse transcriptase (Invitrogen) with DNAse I (Ambion) treatment for 30 min. The one-tenth of the produced cDNA was amplified by PCR using Taq DNA polymerase (Invitrogen) and two reporter sequence-specific primers. The PCR products were fluorescently labeled by primer extension with 6-arboxyfluorescein (6-FAM) 5'-labeled reporter sequence-specific primer (2 min at 95 C, 20 s at 68 C and 10 min at 72 C) and these products were digested with 5U of HpaI (New England Biolabs) for 2h at 37 C. The fragments were purified using Qiaquick PCR columns (Qiagen), analyzed on an ABI 3130xL genetic analyzer (Applied Biosystems) with peak positions identified by using a set of X-rhodamine (ROX)-labeled MapMarker1000 molecular weight standards (BioVentures). The raw capillary electrophoresis data was processed using Attagraph software (Attagene).

SMILES	outcome	AC50
O=C1C(Cl)=C(Cl)C(=O)C(Cl)=C1Cl	inactive	–
CC=Cc1ccc2c(c1)OCO2	inactive	–
CCC(Br)(CC)C(=O)NC(N)=O	inactive	–
N#CC(c1ccccc1)c1ccccc1	inactive	–
CC1CCCC1.[C-]#[O+].[C-]#[O+].[C-]#[O+].[Mn]	inactive	–
O=C(O)CCl	inactive	–
CC(C)C#N	inactive	–
Nc1ccccc1C(=O)Oc1ccc2ccccc2c1	–	173 µM (active)
CCc1cccc(C)c1N(C(=O)CCl)[C@@H](C)COC	inactive	–
N#Cc1cccc(C#N)c1	inactive	–
Oc1cc(Cl)ccc1Cl	inactive	–
c1ccc(Nc2ccc3ccccc3c2)cc1	inactive	–
CC(C)(Cl)Cl	inactive	–
C=CC(=O)OCC(CC)CCCC (stereo not given)	–	19.8 µM (active)
O=C1Nc2ccc(Cl)cc2C(c2ccccc2)=NC1O (stereo not given)	inactive	–
C=C(Cl)CCl	inactive	–
Cc1ccc(OP(=O)(Oc2ccc(C)cc2)Oc2ccc(C)cc2)cc1 (tested in a mixture with another compound)	inactive	–
O=[N+]([O-])c1cc([N+](=O)[O-])c2ccccc2c1	inactive	–
COC(C)(C)CCC[C@H](C)C/C=C/C(C)=C/C(=O)OC(C)C	inactive	–
Nc1ccc(-c2ccc(N)c(N)c2)cc1N	inactive	–

SMILES	outcome	AC50
[CH3][Sn]([CH3])([Cl])[Cl]	inactive	–
O=P1(NCCCl)OCCCN1CCCl (stereo not given)	inactive	–
Nc1ccc([N+](=O)[O-])cc1N	inactive	–
C=CCc1ccc(OC(=O)Cc2ccccc2)c(OC)c1	inactive	–
CCOP(=O)(OCC)Oc1ccc([N+](=O)[O-])cc1	inactive	–
Cl/C=C\CCl	inactive	–
O=c1[nH]c(Cl)c(Cl)cc1Cl	inactive	–
O=[N+]([O-])O.O=[N+]([O-])O.[Cd]	–	2.08 µM (active)
O=S(=O)(c1ccccc1)c1ccccc1	inactive	–
Nc1cc(Cl)cc(Cl)c1	inactive	–
CCCCOC(=O)CCC(=O)OCCCC	inactive	–
CN(C)C(=O)C(c1ccccc1)c1ccccc1	inactive	–
CCCCCCC1CCOC1=O (stereo not given)	inactive	–
O=[N+]([O-])O	inactive	–
c1cc(OCC2CO2)ccc1Cc1ccc(OCC2CO2)cc1 (stereo not given)	inactive	–
CCOC(=O)COc1ccc(Cl)cc1Cl	inactive	–
C=C(Cl)Cl	inactive	–
N#CCCCl	inactive	–
COC(=O)c1ccccc1S(=O)(=O)NC(=O)Nc1nc(C)cc(C)n1	inactive	–
C[N+](C)=CCl	inactive	–

From PubChem BioAssay (EPA / NIEHS)
